Hits are enriched below; roughly 13% of the tested compounds scored in any of these assays.
HCV inh – inhibitors of hepatitis C virus infection | Huh7.5.1 HCVcc-Cre infection, luciferase reporter, 44 h | Potency, µM (series often up to 41.8 µM), usual class: inhibitors | hit rate 3.4% among 340,000
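HCVcc-Cre virus at an moi near 0.5 was added right after compound to cells cultured 4 h from seeding (1,000 cells/well). Luciferase activity was determined 44 h later, 15 min after substrate addition at RT.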
Pf growth 96h – P. falciparum growth inhibition at 96 hour, primary screen for plastid delayed-death inhibitors; P. falciparum luciferase reporter growth, 96 h; Potency, µM (titrated, usually from 28.7 µM), hits mostly inhibitors; hit rate 6.9% among 320,000; AID 504834
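Erythrocytes infected with luciferase-expressing P. falciparum were dispensed at 2% hematocrit and 0.05% parasitemia (final), then incubated with compounds 96 hours at 37 C in 5% CO2. Luminescence after detection reagent addition reported growth.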
HCMV antiviral – inhibitors of human cytomegalovirus; hit rate 4.5% among 410,000; activity change, negative = inhibition, % at 57.5 µM; HFF cells, HCMV-luciferase reporter, 72 h; stronger effect = lower value; in the data active means activity change below about -60%; inconclusive means no clear call, values can overlap the other calls; inactive means above about -39%
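Luciferase read-out from HCMV-luciferase-infected HFFs (MOI 1 PFU/cell) 72 h post infection at 37C; compounds added after 16 h cell attachment; activity normalized between buffer-only basal and Salinomycin (10uM) inhibitor controls.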
Pf growth 48h – P. falciparum growth inhibition at 48 hours (one generation). Potency, µM (doses to about 28.7 µM), hits mostly inhibitors. AID 504832. hit rate 5.9% among 310,000. P. falciparum luciferase growth in erythrocytes, 48 h
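Growth was read as firefly luciferase luminescence after a 48 h, 37 C, 5% CO2 exposure of compounds to reporter-bearing P. falciparum cultures (0.1% parasitemia, 2% hematocrit final) in Albumax-supplemented RPMI 1640.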
Hits are given with their value; 0 = inactive; ? = inconclusive; - = no result shown; [ ] = remark or other dose. Unless noted, the call rests on the fitted dose curve; in most records, active means well fitted inhibition curve with a large enough effect; inconclusive means small, poorly fitted or top-dose-only effect, or another doubt; inactive means no such curve, though single readings can be large or run the other way.

SMILES | HCV inh | Pf growth 96h | HCMV antiviral | Pf growth 48h
O=C(CSc1ncccn1)N(Cc1cccnc1)C(CCc1ccccc1)c1nc2ccccc2[nH]1 (stereo not drawn) | - | - | 0 | -
CCCCCCCCCCCC(=O)[O][Sn]([CH2]CCC)([CH2]CCC)[O]C(=O)CCCCCCCCCCC | - | 0 | - | 0
CSc1nc(O)c(C(c2ccc(O)cc2)c2c(O)nc(SC)[nH]c2=O)c(=O)[nH]1 | 0 | 0 | -68.7 | 0
O=C(NC1CCCc2ccccc21)c1c(F)cccc1Cl (stereo not drawn) | 0 | 0 | -67 | 0
O=C1CCC[C@H]2[C@@H](Cc3ccccc3)[C@@H](NS(=O)(=O)c3ccc4ccccc4c3)CC[C@]23CCCN13 | - | - | 0 | -
COC(=O)c1ccc(NC(=O)c2c(NCc3cccc(F)c3)sc3c2CCCC3)cc1 | - | - | 0 | -
C/C(=N\O)c1oc2ccc3c(C)cc(=O)oc3c2c1C | 0 | 0 | -63 | 0
CC(=O)c1cccc(NC(=O)C2Cc3c(-c4ccco4)ccnc3O2)c1 (stereo not drawn) | - | - | -62 | -
Cn1cc([C@]2(O)C(=O)Nc3c(F)cccc32)c2ccccc21 | - | - | 0 | -
CCOC(=O)C(C)Sc1nnc(NC(=O)c2cccc([N+](=O)[O-])c2C)s1 (stereo not drawn) | 0 | ? | 0 | 0
CC(=O)Nc1ccc(NC(=O)C2CCCN(c3ncccn3)C2)cc1 (stereo not drawn) | 0 | 0 | 0 | 0
CCOC(=O)c1cccn1C1C(=O)N(Cc2ccc(Cl)nc2)c2ccc(Cl)cc21 (stereo not drawn) | - | - | 0 | -
Cc1cc(C)c(NC(=O)c2ccc3nccnc3c2)c(C)c1 | 0 | 0 | -72 | ?
O=C(CC(Cc1ccccc1)C(=O)O)Nc1ccccc1 (stereo not drawn) | 0 | 0 | 0 | 0
Cc1ccc(-n2c(=O)c3c4c(sc3n(CC(=O)C(C)(C)C)c2=O)CCCCC4)cc1C | - | - | 0 | -
CCOc1cc(C(=O)Nc2cccc3cccnc23)cc(OCC)c1OCC | - | - | 0 | -
CC1=C(C(=O)N2CCOCC2)CC(CC(=O)NCCCCc2ccccc2)C(=O)N1Cc1ccc(C(C)(C)C)cc1 (stereo not drawn) | - | - | 0 | -
Cc1ccc(-c2cc(C(=O)N3N=C(C(F)F)CC3(O)C(F)F)c3ccccc3n2)cc1C (stereo not drawn) | ? | ? | -89 | ?
Cc1cc(NC(=O)c2ccc([N+](=O)[O-])cc2)no1 | 0 | ? | 0 | 0
O=C(Nc1ccc(C(F)(F)F)cc1)c1cc(S(=O)(=O)NC2CCCCC2)ccc1F | - | - | 0 | -
COc1ccc2c(c1)OC/C(=C/c1cccs1)C2=O | 0 | 2.9µM | 0 | 0
O=C(/C=C/c1ccc(F)cc1)Nc1ccc(S(=O)(=O)N2CCOCC2)cc1 | ? | ? | 0 | 10µM
Cc1ccc(NC(=O)Nc2ccc([N+](=O)[O-])cc2)nc1 | 0 | 0 | -70 | 0
COc1ccccc1N1CCN(c2ncc3c(n2)CCN(Cc2ccc(C)s2)C3)CC1 | - | - | 0 | -
CN(C(=O)COC(=O)CCC(=O)c1ccccc1)c1c(N)n(Cc2ccccc2)c(=O)[nH]c1=O | 0 | 0 | 0 | 0
SMILES | HCV inh | Pf growth 96h | HCMV antiviral | Pf growth 48h
CCOc1cc(S(=O)(=O)N2CCCC2)ccc1Cl | ? | 11.7µM | 0 | -
CCCCN(CC)CCCNC(=O)c1csc2c1CCCCC2 | 35.5µM | ? | ? | 0
N/C(=N\OC(=O)Cc1ccccc1[N+](=O)[O-])c1ccncc1 | 0 | 0 | -61 | 0
O=C(OCCCN1CCCCC1)c1ccc(O)cc1 | 0 | 2.6µM | 0 | 0
CCn1cnc2c1c(=O)n(Cc1csc(-c3ccccc3)n1)c(=O)n2Cc1ccccc1 | 0 | 0 | 0 | ?
O=C(/C=C/c1ccccn1)c1cc(Cl)cc(Cl)c1O | 13µM | ? | 0 | ?
COc1ccccc1C(CNC(=O)CNC(=O)c1ccc(Cl)c(Cl)c1)N1CCCC1 (stereo not drawn) | ? | 0 | 0 | 0
O=C(CSc1nc2ncccc2o1)Nc1cccc(C(F)(F)F)c1 | - | - | 0 | -
Cc1occc1C(=O)N/N=C/C=C/c1ccccc1 | 0 | 0 | 0 | 0
CC(C)(C)N1C(=O)Cc2c1nc(N)c1c(N)nc(N3CCCCC3CO)c(C#N)c21 (stereo not drawn) | ? | 5.86µM | - | ?
COc1ccc(-c2csc(NC(=O)C3CCN(c4ncnc5sc(C)c(C)c45)CC3)n2)cc1OC | 2.51µM | ? | -99.5 | ?
COc1ccc(S(=O)(=O)N(C)CC(=O)Nc2ccc3c(c2)OCO3)cc1 | ? | - | 0 | 0
Cc1noc(C)c1COC(=O)c1cc(C)n(-c2ccccc2)c1C | 10µM | 0 | 0 | 0
COc1ccc(/C=C/C(=O)Nc2cccc(F)c2)cc1S(=O)(=O)N1CCOCC1 | 10µM | 6.6µM | ? | ?
OC(COC(c1ccccc1)c1ccccc1)CN1CCN(c2cccc(Cl)c2)CC1 (stereo not drawn) | ? | 0 | 0 | ?
Cc1ccc(S(=O)(=O)N(C)C)cc1NC(=O)COC(=O)c1cccs1 | - | - | 0 | -
CC1(C)Cc2ccccc2-c2nnc(SCC(=O)Nc3nc4ccccc4s3)n21 | 0 | 0 | -83 | ?
O=[N+]([O-])c1cc(-c2ccc(/C=N\n3cnnc3)o2)cc([N+](=O)[O-])c1 | ? | ? | 0 | 7.4µM
O=C(CN1CCOCC1)Nc1nc(-c2ccc(Cl)cc2)cs1 | 22µM | 0 | 0 | -
CCCOc1ccc(-c2nnc(-c3ccncc3)o2)cc1 | 11µM | ? | 0 | 0
O=C1C2=C(Nc3ccccc3SC2c2c(F)cccc2Cl)c2ccccc21 (stereo not drawn) | - | - | 0 | -
CC1=C(C(=O)OCc2ccccc2)C(c2ccc(Cl)cc2Cl)NC(=O)N1CCCCCC(=O)O (stereo not drawn) | 0[8.37 µM] | ? | - | 0
CN(Cc1ccccc1)CC(O)COc1ccc(CNCCOc2cccnc2)cc1 (stereo not drawn) | 0 | ? | 0 | 13µM
O=C(CSc1nnc(Cn2c(=O)sc3ccccc32)n1-c1ccccc1)N1CCCC1 | 0 | ? | 0 | 0
O=C(C[C@H]1CC[C@@H](NS(=O)(=O)c2ccccc2)[C@@H](CO)O1)NCc1ccc(Cl)c(Cl)c1 | - | - | 0 | -
SMILES | HCV inh | Pf growth 96h | HCMV antiviral | Pf growth 48h
COc1ccc(C(=O)NCC(c2ccc3c(c2)OCO3)N2CCN(c3ccc(OC)cc3)CC2)cc1 (stereo not drawn) | ? | 2.6µM | 0 | ?
N=c1n(CCCOc2ccc(Br)cc2)c2ccccc2n1CC(N)=O | ? | 9.3µM | 0 | 13µM
COc1cc(CN(C(=O)COc2ccccc2)c2ccccn2)cc(OC)c1OC | - | - | 0 | -
S=C(Nc1cc(Cl)ccc1Oc1ccccc1)N1CCN(c2ccccn2)CC1 | 11.2µM | 0 | -77.7 | 0
COC1=CC(=O)c2ccccc2C1=O | 1µM | - | - | -
O=C(Nc1ccc2oc(=O)ccc2c1)c1ccc(-c2cccc(Cl)c2)o1 | 10µM | ? | -64 | 10µM
O=C(COc1cc(O)c2c(=O)cc(-c3ccccc3)oc2c1)c1cccc([N+](=O)[O-])c1 | 0 | 0 | 0 | 4.1µM
COc1ccc(C(C(O)C(=O)c2c[nH]c3ccccc23)N2CCN(c3ccc(OC)cc3)CC2)cc1 (stereo not drawn) | ? | - | 0 | 13.1µM
CCc1ccccc1N(CC)C(=O)C(=O)Nc1ccc2nc3n(c(=O)c2c1)CCCCC3 | - | - | 0 | -

Bioassay records as filed in PubChem BioAssay.
